# FMDV inh = foot and mouth disease virus antiviral activity | FMDV antiviral cell-based qHTS | Potency, µM (highest dose often 57.9 µM), for inactives: at the top dose activity change, negative = inhibition, most hits filed as inhibitors | 410,000 compounds, 1.2% hits; calls by dose curve; tested in HEK293T cells; also: read-out not given here; potency is read from the fitted curve at half-maximal effect; % is scaled to controls: 0 for no effect and ±100 for the full control effect; nearly all actives have a fitted effect of over 45% in size
# Sm TGR block = S. mansoni TGR enzyme inhibition; purified TGR, DTNB reduction, TNB absorbance 405 nm; Potency, µM (top dose mostly 114 µM), for the others: at the top dose activity change, negative = inhibition, hits mostly inhibitors; 360,000 compounds, 3% hits; AID 485364; active = well fitted inhibition curve with a large enough effect; inconclusive = small, poorly fitted or top-dose-only effect; inactive = no such curve, though single readings can be large or run the other way; also: potency is read from the fitted curve at half-maximal effect; % is scaled to controls: 0 for no effect and ±100 for the full control effect; nearly all actives have a fitted effect of over 60% in size
#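 TGR 20 nM + NADPH 100 uM (dispensed conc.), cpd preinc 15 min RT; start with NADPH (500 uM addition) then DTNB (15 mM addition). Kinetic TNB absorbance, 405 nm filter. Four-parameter Hill fit across titration.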
# Cycloheximide cs = counter-screen for Shiga toxin inhibitors: cycloheximide protein synthesis inhibition; max response, %; cell reporter, cycloheximide protein synthesis inhibition counterscreen; 300,000 compounds, 12% hits; AID 2314; in the data active = max response mostly above about 13%, no sharp cut-off; inactive = mostly below about 14%; also: read at 38.3 µM for the half of the compounds with a filed dose; 0% is about no effect
# Shiga toxin inh = Shiga toxin inhibition | Vero cells, Shiga toxin protein synthesis inhibition reporter | inhibition, % at 38.7 µM | 290,000 compounds, 9.2% hits; in the data active = inhibition mostly above about 28%, no sharp cut-off; inactive = mostly below about 43%; also: 0% is about no effect
# * hit, by the source's call; ? = inconclusive; · = not tested or not shown; [ ] = remark or other dose. Rows were chosen to be rich in hits. Some 12% of all compounds tested hit in one or more screens of this group.
SMILES,FMDV inh,Sm TGR block,Cycloheximide cs,Shiga toxin inh
CC(=O)SC(C[N+](=O)[O-])c1cn(C(C)=O)c2ccccc12 (stereo not given),28µM*,4.5µM*,18,26
COc1cccc(C(=O)Nc2ccc(NC(=O)c3ccco3)nc2)c1,48%,0%,63*,194*
CC(=O)c1ccc(NC(=O)c2noc(C(C)C)c2[N+](=O)[O-])cc1,41%,-33%,41*,37
O=C(CCNC(=O)c1ccc(Cl)cc1)NCCC1=CCCCC1,18%,1%,·,·
Cc1c(C(=O)OCc2ccccc2)[nH]c2c1C(=O)CC(c1ccco1)C2 (stereo not given),-26%,?,-3,-8
CC12CCC=CC1C(c1cccc(Br)c1)N(Cc1ccccc1)C2=O (stereo not given),·,·,-2,-5
Cc1ccc(C(=O)/C=C/c2cn(CN3CCN(C)CC3)c3ccccc23)cc1,51%,23%,35*,85*
CCN(C(=O)c1ccc(NC(=O)c2ccco2)cc1)c1ccccc1,7%,-1%,1,-11
Cc1nn(-c2ccccc2)c(C)c1/C=N/NC(=O)c1cc(-c2ccc(Br)s2)[nH]n1,-16%,2%,-1,-5
O=C(/C=C/c1ccc(O)cc1)c1ccccc1O,-32%,·,·,·
CCN(CC)CCn1c(NC(=O)c2ccc(Cl)cc2)nc2ccccc21,·,3%,19*,20
COc1cc(C2C(C(=O)Nc3ccccc3C)=C(C)Nc3ncnn32)ccc1OCC(N)=O (stereo not given),-4%,-1%,·,·
Cc1ccc(OCCSc2nc3ccccc3n2CC(=O)N2CCCCC2)cc1C,0%,-9%,·,·
Cc1cc(C)nc(N/N=C/c2ccccc2Cl)n1,45%,9%,59*,94*
Cc1ccc(/C=C/C(=O)N2CCC(c3nc4ccccc4o3)CC2)cc1,11%,0%,·,·
CC(=O)C1=C(O)C(=O)N(C)C1c1ccccc1[N+](=O)[O-] (stereo not given),12%,0%,17*,21
CCN(CC)c1ccc(CN(C(=O)c2cc(=O)c3ccccc3o2)C2CCS(=O)(=O)C2)cc1 (stereo not given),0%,1%,·,·
CC[n+]1c(/C=C/C=C/N(C(C)=O)c2ccccc2)sc2ccccc21,?,40µM*,10,25
O=C(Nc1ccccn1)Nc1ccccc1[N+](=O)[O-],17%,3%,40*,47*
CCCc1noc2c1/C(=N\O)CC(CC(C)SCC)C2 (stereo not given),-3%,-1%,33*,19*
CC(=O)C1=C(O)C(=O)N(c2ccc(Br)cn2)C1c1ccc(Br)cc1 (stereo not given),31%,-12%,21*,93*
CCOC(=O)C1(Cc2ccccc2C)CCCN(C(=O)CCn2nccc2C)C1 (stereo not given),-27%,11%,-3,19
Cc1ccc(-n2cc(C(=O)c3ccc4ccccc4c3O)cn2)cc1,7%,-18%,-3,2
Cc1ccc(CNC(=O)C(C)n2c(=O)cc(C(F)(F)F)c3c(C)nn(C)c32)cc1 (stereo not given),-29%,-7%,·,·
CCOc1ccc(CN(C)C(=O)c2cc3ccccc3o2)cc1OC,-14%,3%,4,21
SMILES,FMDV inh,Sm TGR block,Cycloheximide cs,Shiga toxin inh
Cc1ccc(C2C(=O)N(C3CCCCCC3)CC(=O)N2CCC2=CCCCC2)cc1 (stereo not given),-15%,43%,·,·
COc1ccc(/C=C(\C#N)C(=O)NC(C)c2ccccc2)cc1O (stereo not given),-3%,-8%,13*,17
Cn1c(-c2ccc(F)cc2)cnc1NCc1ccc(F)cc1F,21%,-18%,13,23*
COCc1cc(C)nc(SCC(=O)Nc2nc(C)cs2)c1C#N,22%,-11%,24*,49
Cn1c(CCNC(=O)c2cc(COc3ccc(F)c(F)c3)on2)nc2ccccc21,8%,6%,16,73*
Clc1cccc(N2CCN(c3ncnc4c3nc3n4CCCCC3)CC2)c1,11µM*,-12%,·,·
COc1cc(OC)c(N(C)S(=O)(=O)c2cccc(C(=O)OCC(=O)NCc3ccco3)c2)cc1Cl,?,3%,21*,-12
Cc1ccc(NC(=O)CNCc2ccccc2Cl)cc1S(=O)(=O)N(C)C,61%,-11%,40*,58*
Cc1ccc(C(=O)Nc2ccc(C(=O)N/N=C/c3ccncc3)cc2)cc1,·,0%,18,12
COCCCNC(=O)C1CCN(c2cc(C)nc3c(-c4ccc(Cl)cc4)c(C)nn23)CC1,-9%,2%,·,·
COc1ccc(NC(=O)CSC2=C(C#N)C(c3ccco3)C3=C(CCCC3=O)N2)c(OC)c1 (stereo not given),5%,?,14,-13
Cc1nn(-c2ccccc2)cc1/C=N/NS(=O)(=O)c1ccccc1,43%,-1%,16,-21
COc1ccc(C(=O)n2nc(-c3ccco3)nc2N)cc1,-8%,32µM*,2,4
N#C/C(=C/c1cccs1)c1nc2ccccc2[nH]1,-1%,17%,65*,64*

# High-throughput results deposited in PubChem BioAssay by National Center for Advancing Translational Sciences (NCATS).
